Screening results deposited in PubChem BioAssay by several laboratories.
Shown are actives, neighbours in structure and some others; about 3.1% of the full set was active somewhere.
ERa coact inh: ERα–SRC-1 coactivator interaction inhibitors, primary screen, biochemical, TR-FRET, ERα LBD, estradiol-bound; inhibition, % at 25.6 µM; Estrogen receptor (Homo sapiens), P03372; TR-FRET ER-alpha LBD / SRC-1 peptide; 86,000 compounds, 1.7% hits; in the data active = inhibition above about 50%;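 also: 0% = receptor plus peptide control and 100% = peptide only without receptor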
CD11b adhes enh: enhancers of CD11b/CD18 adhesion to fibrinogen, primary screen, K562 cells, luminescence; ATPlite luminescence; Integrin beta-2 (Homo sapiens) + Integrin alpha-M (Homo sapiens), P05107+P11215; activation, % at 10 µM; 93,000 compounds, 0.07% hits;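 active = 10 µM primary screen giving 50% or more activity, confirmed by 40% or more on retest at that dose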
ERa SRC1 pot: enhancers of ERα–SRC-1 coactivator binding, primary screen, biochemical, TR-FRET, ERα LBD, low estradiol; 86,000 compounds, 1.3% hits; Estrogen receptor (Homo sapiens), P03372; AID 639, 2007; coactivator binding (% of control), % at 25.6 µM; TR-FRET ERalpha-LBD/SRC-Cy5 coactivator binding, 2 h; 100 = basal binding, no effect; in the data active = activity above about 200%;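 also: binding measured in presence of low estradiol as agonist stimulus; 0% = peptide alone without receptor and 100% = receptor with peptide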
CD11b adhes inh: inhibitors of CD11b/CD18 adhesion to fibrinogen, primary screen, K562 cells, luminescence. Integrin beta-2 (Homo sapiens) + Integrin alpha-M (Homo sapiens), P05107+P11215. ATPlite luminescence; Mn2+ added to activate the integrin. inhibition, % at 10 µM. 93,000 compounds, 0.54% hits. AID 1497, 2009;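 active = primary inhibition of 50% or more at 10 µM, then 40% or more on retest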
ERb coact inh: inhibitors of ERβ-SRC1 coactivator interaction, primary screen, biochemical, TR-FRET, ERβ LBD, SRC-1 peptide; Estrogen receptor beta (Homo sapiens), Q92731; TR-FRET ER-beta LBD / SRC1-Cy5 peptide binding; receptor agonist-loaded with 1 µM estradiol; inhibition, % at 25.6 µM; 86,000 compounds, 1.3% hits; AID 633, 2007;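 active = compounds whose percent inhibition of the receptor-coactivator binding signal exceeds about 50% in the single-dose screen, limit read from the data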;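 also: 0% = receptor plus peptide wells without compound and 100% = peptide-only wells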
Target sequence (Q92731 whole entry, looked up, the tested form may be a part): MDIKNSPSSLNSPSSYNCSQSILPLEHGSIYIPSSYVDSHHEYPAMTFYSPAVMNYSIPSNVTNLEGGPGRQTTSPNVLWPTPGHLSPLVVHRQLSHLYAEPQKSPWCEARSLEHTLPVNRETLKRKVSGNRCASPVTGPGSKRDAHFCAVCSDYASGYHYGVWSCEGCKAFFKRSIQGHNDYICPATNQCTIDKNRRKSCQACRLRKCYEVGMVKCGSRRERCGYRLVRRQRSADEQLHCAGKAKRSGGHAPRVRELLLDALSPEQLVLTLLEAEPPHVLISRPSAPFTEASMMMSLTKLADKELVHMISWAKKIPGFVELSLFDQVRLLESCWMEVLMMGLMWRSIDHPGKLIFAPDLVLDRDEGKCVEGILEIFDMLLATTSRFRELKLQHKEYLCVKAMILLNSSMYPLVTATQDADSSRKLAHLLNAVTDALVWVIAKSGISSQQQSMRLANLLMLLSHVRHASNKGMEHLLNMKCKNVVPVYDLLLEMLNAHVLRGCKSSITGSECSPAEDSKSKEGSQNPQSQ
The depositor's hits bear a star; / = not tested or not shown; [ ] = another dose, or the depositor's remark.

SMILES | ERa coact inh | CD11b adhes enh | ERa SRC1 pot | CD11b adhes inh | ERb coact inh
Cc1ccc2[nH]c(=S)cc(C)c2c1 | 16 | 3 | 83 | 5 | 60*[fluorescence artefact?]
CCc1ccc(-c2nc(CSCC(=O)N3CCN(c4ccccn4)CC3)c(C)o2)cc1 | -7 | / | 95 | / | -3
Cc1noc(C)c1C(=O)N1CCN(C(=O)c2sc3cc(Cl)ccc3c2Cl)CC1 | -4 | 4 | 111 | -24 | 69*[fluorescence artefact?]
Cc1nc(SCC(=O)c2ccc(Cl)cc2)c([N+](=O)[O-])[nH]1 | / | -3 | / | 11 | /
O=c1oc2ccccc2n1CCn1c2ccccc2c2nc3ccccc3nc21 | 77* | 6 | 146 | -9 | 49
Cc1ccc(-n2c(SCC(=O)NCc3ccco3)nnc2-c2cccnc2)cc1 | -12 | / | 115 | / | -11
COc1ccc(-c2nnc(SC(C)C(=O)NCc3ccc4c(c3)OCO4)n2Cc2ccco2)cc1 (centres undefined) | 7 | -1 | 78 | -24 | 12
O=C(Nc1ccc(N2CCOCC2)cc1)Nc1ccc2nc(-c3ccco3)c(-c3ccco3)nc2c1 | 53*[fluorescence artefact?] | / | 32 | / | 59*[fluorescence artefact?]
CN(CCCNC(=O)c1cccn2c(=O)c3ccccc3nc12)Cc1ccccc1 | / | 0 | / | -4 | /
Cc1ccc(NC(=O)c2ccc(OC(=O)c3ccco3)cc2)cc1 | 32 | 59 | 372*[fluorescence artefact?] | -16 | 21
COc1ccccc1N1CCN(C(=O)CSc2nnc3c4ccccc4nc(Cc4ccccc4)n23)CC1 | / | -4 | / | 4 | /
CC(=O)c1c(C)[nH]c(C(=O)COc2cc(C)ccc2C(C)C)c1C | -15 | -1 | 114 | 10 | 4
Cc1oc(-c2ccc(F)cc2)cc1-c1nn2c(-c3ccoc3C)nnc2s1 | 79*[fluorescence artefact?] | 73 | 67 | -13 | 63*
COc1ccc(NC(=O)c2ccccc2NC(=O)COc2ccccc2)cc1 | 56*[fluorescence artefact?] | -2 | 211*[fluorescence artefact?] | 13 | 38
CCOc1ccc(C(=O)OCC(=O)NCc2ccco2)cc1OCC | 70*[fluorescence artefact?] | 6 | 81 | 1 | 52*
C=CCn1c(COc2cccc(C)c2)nnc1SCC(=O)NC(=O)NCc1ccco1 | 61* | 3 | 77 | 2 | 41
COc1ccc(N(CC(=O)NCc2ccco2)S(C)(=O)=O)cc1OC | -5 | 0 | 107 | 2 | 0
O=C(Nc1ccc2c(c1)C(=O)N(c1ccccc1)C2=O)C1CCCO1 (centres undefined) | -4 | / | 105 | / | -12
CCN1C2=C(C(=O)CCC2)C(c2ccc(O)c(Br)c2)C2=C1CCCC2=O | 56*[fluorescence artefact?] | 1 | 59 | -1 | 60*
COc1ccccc1C(=O)NCC1CCN(c2ccc(S(=O)(=O)N3CCOCC3)cc2)CC1 | 37 | -3 | 40 | 9 | 11
Cc1nnsc1C(=O)Nc1cc(Cl)ccc1Cl | -5 | / | 107 | / | -2
Cc1nn(C)c(C)c1NC(=O)CSc1nc(-c2ccccc2Cl)nc2c1cnn2-c1ccccc1 | 74*[fluorescence artefact?] | 42 | 162 | 7 | 49
CCOC(=O)c1c(C)[nH]c(C)c1C(=O)CSc1nnc(-c2cc(OC)c(OC)c(OC)c2)o1 | -42 | -4 | 313* | -1 | -3
Cc1ccc2c(c1)N(CC(=O)NC1CCC(C)CC1)C(=O)CO2 (centres undefined) | 3 | -1 | 120 | -11 | -4
Cc1cc(NC(=O)c2cc(-c3ccco3)on2)n(-c2ccccc2)n1 | 19 | / | 71 | / | 32
SMILES | ERa coact inh | CD11b adhes enh | ERa SRC1 pot | CD11b adhes inh | ERb coact inh
COc1cccc(Cn2nnc(C(=O)Nc3ccc(C)cc3)c2N)c1 | -2 | 0 | 246*[fluorescence artefact?] | -12 | -1
CCOC(=O)C1=C(c2ccccc2)O/C(=C(/C#N)C(F)(F)F)S1 | 1 | 1 | 168 | 5 | 3
CCCCCCc1nc2c(=O)[nH]c3ccccc3c2o1 | 8 | 11 | 249*[fluorescence artefact?] | -10 | 8
CCN(CC)c1ccc(C(=O)OCC(=O)Nc2sccc2C#N)cc1 | / | -1 | / | 15 | /
COCCn1c(SCC(=O)Nc2sc(C)c(C)c2C#N)nnc1-c1ccc(OC)cc1 | -5 | 2 | 125 | -1 | -6
CCCCCn1c2nc3ccccc3nc2c2c(=O)n(CC3CCCO3)c(C)nc21 (centres undefined) | 12 | 11 | 134 | -4 | 12
COc1cccc2cc3c(=O)n(-c4ccccc4)nc-3oc12 | 99*[fluorescence artefact?] | -6 | 6 | -5 | 81*
Cc1cc2oc(=O)cc(CN3CCOCC3)c2cc1C | -14 | -3 | 104 | 20 | -16
Cc1nc2c(c(=O)n1CC1CCCO1)c1nc3ccccc3nc1n2CCC(C)C (centres undefined) | 76* | / | 88 | / | 23
COc1ccc(-c2ccc(-c3noc(-c4ccccc4F)n3)c(OC)n2)cc1 | 49 | 33 | 241*[fluorescence artefact?] | 2 | 40
Cc1cc(N2CCN(C(=O)c3ccco3)CC2)n2nc(C)c(-c3ccc(Cl)cc3)c2n1 | 55*[fluorescence artefact?] | 71 | 282* | -14 | 55*[fluorescence artefact?]
O=C(CCc1ccccc1)Nc1nnc(-c2ccccn2)o1 | / | 0 | / | 12 | /
CCN1CCN(c2ccc(NC(=O)c3cccc(OCc4ccccc4)c3)cc2)CC1 | 19 | -2 | 54 | -12 | 21
C=CCn1c(C)cc(C(=O)COC(=O)[C@@H](NC(=O)c2ccccc2Cl)C(C)C)c1C | / | -9 | / | 79* | /
O=C(O)c1cc(S(=O)(=O)Nc2ccc3oc(=O)sc3c2)ccc1O | 43 | -2 | 60 | -9 | 55*[fluorescence artefact?]
COc1cc2c(=O)n(Cc3ccco3)c(=O)n(CC(=O)c3cccc(Br)c3)c2cc1OC | 25 | / | 283*[fluorescence artefact?] | / | 16
O=C(CS(=O)(=O)Cc1ccccc1)Nc1ccc(Cl)cn1 | -7 | / | 122 | / | -4
COc1ccc(-c2cc(-c3ccccc3)nc(SCC(=O)Nc3nccs3)c2C#N)cc1 | / | 43 | / | -1 | /
CCSc1nc2cc(OC)c(OC)cc2c(=O)n1CCc1ccccc1 | -4 | 13 | 120 | 2 | -9
COc1ccc2c(c1)CC/C(=C\c1ccc(OC)c(Cn3nc(C)cc3C)c1)C2=O | 52* | -3 | 106 | -21 | 26
CCOC(=O)c1cc(CC)sc1NC(=O)c1cc(OCC)c(OCC)c(OCC)c1 | -3 | 4 | 97 | 8 | -4
Nc1c(C(=O)Nc2ccc(Br)cc2)sc2nc(-c3ccco3)ccc12 | / | 2 | / | 2 | /
Cc1nnc(Oc2ccccc2F)c2ccccc12 | 51* | 2 | 128 | -2 | 26
COc1ccc(C(=O)Nc2nc3c(s2)Cc2cc(OC)ccc2-3)cc1 | 95*[fluorescence artefact?] | 11 | 7 | 14 | 55*
Nc1ccc(O)c(-c2nc3ccccc3s2)c1 | 98*[fluorescence artefact?] | 64 | 7 | 0 | 64*[fluorescence artefact?]
